61 compounds from PubChem BioAssay AID504332 (National Center for Advancing Translational Sciences (NCATS), 2011) can be followed below.

Each structure is given as a SMILES string. Among all 350,000 compounds or so, about 31,000 (8.9%) were called active. About 15% were inconclusive and are not listed. The sample holds actives, similar compounds and a random draw of the others, so the mix is not that of the screen. Calls come from the whole dose curve; as a rule, active = well fitted inhibition curve with a large enough effect; inconclusive = small, poorly fitted or top-dose-only effect; inactive = no such curve, though single readings can be large or run the other way.
% is set by controls: 0 for no effect and ±100 for the full control effect; potency is the fitted concentration of half-maximal effect.

Histone-lysine N-methyltransferase EHMT2 (Homo sapiens), sequence (Q96KQ7 913-1193 limits assumed): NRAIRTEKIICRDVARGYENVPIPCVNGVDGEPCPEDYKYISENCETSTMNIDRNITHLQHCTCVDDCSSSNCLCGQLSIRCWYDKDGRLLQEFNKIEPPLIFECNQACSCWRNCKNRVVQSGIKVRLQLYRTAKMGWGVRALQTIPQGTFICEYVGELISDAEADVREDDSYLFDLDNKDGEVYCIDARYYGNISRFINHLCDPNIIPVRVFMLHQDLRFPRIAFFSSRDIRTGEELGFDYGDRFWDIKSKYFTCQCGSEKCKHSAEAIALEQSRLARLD

The test concerns the target Histone-lysine N-methyltransferase EHMT2 (Homo sapiens) (UniProt Q96KQ7). As to the kind of experiment: qHTS Assay for Inhibitors of Histone Lysine Methyltransferase G9a. Note: nearly all actives have a fitted effect of over 75% in size. The conditions noted are these: G9a H3K9 monomethylation, AlphaScreen, 2 h; series mostly up to 59 µM; activity, negative = inhibition: at the top concentration. In outline:
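AlphaScreen detection with an anti-monomethyl H3K9 antibody quantified product after a 2 h room-temperature reaction containing 500 nM biotinylated H3K9 peptide, 20 µM SAM and 20 nM enzyme, which had been preincubated 15 min with compound.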
As to `Cc1nnc(NCc2ccccc2)c2c1nnn2Cc1ccc(F)cc1`, the “activity, negative = inhibition” value is 1.55% (inactive). As to `O=C(Nc1ncc([N+](=O)[O-])s1)C1COc2ccccc2O1` (stereo unspecified), the “activity, negative = inhibition” value is -2.98% [at 12.7 µM] (inactive). Still for that read-out and setting: in the case of `COc1ccc(Cl)cc1NC(=O)CSc1nc(=O)[nH]c2c1CCCC2` it was -3.14% (inactive); in that of `CCOC(=O)C1=C(C)NC2=C(C(=O)CC(C)(C)C2)C1c1ccsc1` (stereo unspecified), 1.73% [at 12.7 µM] (inactive). Still for that read-out and setting: in the case of `O=C(Nc1ncccc1O)c1ccc(S(=O)(=O)N2CCCC2)cc1` it was 6.98% [at 12.7 µM] (inactive). For `CN(CCO)c1ccc(/C=N/Nc2nncc3ccccc23)cc1`, the Potency was 31.6 µM (active). With `O=C(Cn1nc(Cc2cccnc2)c2ccccc2c1=O)N1CCN(c2ccccc2F)CC1`, the “activity, negative = inhibition” value is -4.08% (inactive).

`Cc1ccc(C(=O)c2c(NC(=O)c3ccccc3)sc(C)c2C)cc1`: the Potency was 8.91 µM (active).

`CC(=O)NS(=O)(=O)c1ccc(NC(=S)NC(=O)C(C)(C)C)cc1`: the “activity, negative = inhibition” value is -14.5% [at 0.501 µM] (inactive). With `COc1ccc(C(C[N+](=O)[O-])n2nc(C)cc2C)cc1` (stereo unspecified), the Potency was 6.31 µM (active).

As for `CC(C)(C)SCCNC(=O)c1cccc([N+](=O)[O-])c1`, the “activity, negative = inhibition” value is -0.0873% (inactive). Same read-out and setting: in the case of `Cc1c(C(C)CCCO)oc(=O)c2c1Oc1c(C)c(C(C)C[C@@H](C)O)oc(=O)c1C2` (stereo partly specified) it was 9.9% [at 2.33 µM] (inactive); in that of `Cc1nc2ccc(NC(=O)C3CCCCC3)cc2s1`, 8.28% [at 12.7 µM] (inactive). As to `CCCCN1C(=O)/C(=C/C=C2/C=Cc3ccccc3N2CC)SC1=S`, the “activity, negative = inhibition” value is 7.58% [at 102 µM] (inactive).

`CN(C)c1ccc(/C=C/C(=O)c2ccc(C(C)(C)C)cc2)cc1[N+](=O)[O-]`: the Potency is 12.6 µM (active). With `Cc1ccc(NC(=O)Cc2nc(COC(=O)C(C)NS(=O)(=O)c3ccc(C)cc3)cs2)cc1` (stereo unspecified), the “activity, negative = inhibition” value is -6.75% [at 12.7 µM] (inactive). On the same count and under the same terms, in the case of `O=C(COC(=O)CCOc1ccccc1)Nc1cc(S(=O)(=O)N2CCCCC2)ccc1Cl` it was 4.58% [at 2.33 µM] (inactive); in that of `CC(NCC(=O)Nc1ccccc1C(=O)NC1CC1)c1ccccc1Cl` (stereo unspecified), 3.45% [at 12.7 µM] (inactive). On to `O=C(c1ccccc1)c1ccc(OC(=O)N2CCCC2)cc1`, for which the “activity, negative = inhibition” value is -2.47% (inactive).

Regarding `COc1cccc(-n2c(=S)sc3c(=O)n(-c4ccccc4OC)c(SCC4OCCO4)nc32)c1`, the “activity, negative = inhibition” value is 13.6% (inactive). On the same count and under the same terms, the same measure for `Cc1cccc(NC(=S)NCCc2ccc(F)cc2)c1C`: 8.37% (inactive). `CCCCN(CCCC)CCCNC(=O)CN1C(=O)COc2ccc(S(=O)(=O)N3CCC(C)CC3)cc21`: the activity, negative = inhibition is 56.2% [at 102 µM] (inactive). On the same count and under the same terms, in the case of `O=C(Nc1cc(C(F)(F)F)ccc1Cl)c1cc2nc(-c3ccc4c(c3)OCO4)cc(C(F)(F)F)n2n1` it was -1.62% (inactive); in that of `CCCCCn1c(CCCNC(=O)c2ccccc2OC)nc2ccccc21`, -4.32% (inactive). Take `CC(Sc1sc(=S)sc1SC(C)C(=O)O)C(=O)O` (stereo unspecified): the Potency is 50.1 µM (active). For the compound `COc1ccc(C(C)=O)cc1COC(=O)Cn1cnc2ccccc2c1=O`, the Potency was 50.1 µM (active). In the case of `O=S(=O)(NCCS(=O)(=O)N1CCN(c2ccccc2)CC1)c1ccc(Cl)cc1`, the “activity, negative = inhibition” value was -10.1% (inactive). As for `COc1ccccc1C(=O)NCCC(=O)NC1=NCCS1`, the activity, negative = inhibition was 43% [at 12.7 µM] (inactive). In the case of `COc1ccccc1C(=O)OCc1cc(=O)n2nc(-c3cccs3)sc2n1`, the “activity, negative = inhibition” value is 7.4% (inactive). Consider `COc1ccc(Br)cc1/C=N/NC(=O)c1cccc(S(=O)(=O)N2CCOCC2)c1`, for which the “activity, negative = inhibition” value is 3.74% [at 102 µM] (inactive). The same measure, in the same setting: in the case of `CCc1ccc(NC(=O)CN2CCSc3ccc(S(=O)(=O)N4CCCC4)cc32)cc1` it was -29.8% (inactive); in that of `Cc1ccc(C(=O)Nc2nc(-c3ccccc3)ns2)cc1`, -3.13% (inactive); in that of `CN(Cc1cnccn1)C(=O)c1cc(COc2cccc(C(F)(F)F)c2)on1`, 9.71% [at 102 µM] (inactive). For `O=C(CN1CCSc2ccccc21)N1CCN(c2ccccc2)CC1`, the “activity, negative = inhibition” value was -30.2% (inactive). For `O=C(NCc1ccccc1Cl)C1=Cc2cc(Br)ccc2OC1`, the “activity, negative = inhibition” value is 21.6% (inactive). Turning to `COCCCn1c(CCC(=O)O)ccc1-c1ccc(F)cc1`, the Potency was 11.2 µM (active). For `O=C(Cn1c(=O)n(-c2ccc(F)cc2)c(=O)c2sccc21)Nc1cccc(C(F)(F)F)c1`, the “activity, negative = inhibition” value was -1.91% (inactive).

As to `Cc1ccc(S(=O)(=O)N2CCCCC2)cc1NC(=O)[C@@H]1CCCN1C(=O)c1cccs1`, the “activity, negative = inhibition” value was -7.65% [at 12.7 µM] (inactive). Consider `Cc1ccc(C(=O)Nc2nnc(-c3cccs3)s2)cc1C`, for which the activity, negative = inhibition was -1.27% [at 12.7 µM] (inactive). Turning to `COc1cccc(NCCC(=O)c2cccc([N+](=O)[O-])c2)c1`, the Potency is 35.5 µM (active).

Consider `O=C(Nc1nc2c(s1)CCCC2)c1ccccc1F`, for which the Potency was 12.6 µM (active).

On to `O=C(Nc1ccc(F)cc1)c1cc2c(s1)CCCC2`, for which the “activity, negative = inhibition” value was 45% [at 102 µM] (inactive). On to `COc1ccc2c(c1)c(C(=O)N/N=C/c1cccs1)c(C)n2C`, for which the “activity, negative = inhibition” value was 28.4% [at 102 µM] (inactive). The same measure, in the same setting: in the case of `Cc1ccc(Cn2c(=O)n(-c3ccc(C)cc3)c(=O)c3c2c2cc(C)ccc2n3C)cc1` it was -5.57% (inactive). On the same count and under the same terms, in the case of `CCc1nn(CC(=O)Nc2cccc(C)c2C)c(=O)c2cc3sccc3n12` it was 1.85% (inactive). On to `O=C(NC(=S)Nc1ccc2oc(=O)ccc2c1)c1ccc(-c2cccc(Cl)c2Cl)o1`, for which the Potency was 10 µM (active). For the compound `CC(=O)NC(=S)NNC(=O)c1ccc(Br)cc1`, the Potency was 8.91 µM (active). With `Cc1ccc(S(=O)(=O)NCCC(=O)NNC(=O)C2COc3ccccc3O2)cc1` (stereo unspecified), the “activity, negative = inhibition” value is 3.72% (inactive). Regarding `CCC1(C)Cc2c(sc3nc(SC)nc(N)c23)CO1` (stereo unspecified), the “activity, negative = inhibition” value is 17.6% (inactive). Regarding `C=CCOc1ccc(/C=C/C(=O)OC(C)C(=O)Nc2ccc(NC(C)=O)cc2)cc1` (stereo unspecified), the “activity, negative = inhibition” value was -0.879% [at 102 µM] (inactive). On the same count and under the same terms, the same measure for `C[C@H](NC(=O)c1ccccc1Cl)C(=O)OCC(=O)N1CCN(c2ccccc2)CC1`: -0.744% [at 12.7 µM] (inactive). For the compound `COc1cc(/C=C(\C#N)c2nc3ccccc3[nH]2)ccc1O`, the Potency is 39.8 µM (active).

As for `O=C(NCc1ccc(F)cc1)c1ccc2nc(N3CCCCC3)sc2c1`, the “activity, negative = inhibition” value was 23% (inactive). As for `O=C(NCCCNCc1ccccc1)c1ccc(/C=N/O)nc1`, the Potency is 14.1 µM (active). For the compound `O=C(/C=C\NCC(=O)c1ccccc1)c1ccccc1`, the Potency was 6.31 µM (active). Take `CC(=O)Nc1ccc(/C=C/C(=O)c2ccccc2)cc1`: the “activity, negative = inhibition” value was -1.87% [at 2.33 µM] (inactive). On the same count and under the same terms, in the case of `Cc1ccc(C)c(N2CCN(Cc3nnc(-c4ccccc4)o3)CC2)c1` it was -2.97% (inactive); in that of `CCN(CC(=O)Nc1ccc(OC)cc1)C(=O)c1ccc(Cl)c(S(=O)(=O)N2CCCC2)c1`, 11.9% (inactive). Same read-out and setting: in the case of `Cc1cccnc1CC(C)NC(=O)c1cc(COc2cncc(Cl)c2)on1` (stereo unspecified) it was 49.6% [at 102 µM] (inactive); in that of `Cc1ccc(COC(=O)CN2C(=O)NC3(CCCC3)C2=O)cc1`, -12.1% [at 12.7 µM] (inactive); in that of `COc1ccc(C)cc1NC(=O)c1cc(-c2ccccc2)nc2c1cnn2C(C)C`, 0.616% [at 12.7 µM] (inactive).
